# Screen size: about 66,000 compounds; about 960 (1.5%) showed an effect of 50% or more. For the sample, strong results were picked, then their nearest neighbours and some compounds at random.
# Tested on: Trypanosoma brucei
# Experiment: Trypanosoma brucei 72 hour study
# Format: functional, organism-based
# Parameters: scale not given: in the data most compounds retested in dose-response had high values
compound,measurement,setting,value
CN(C)c1ncc(-c2ccc(C(N)=O)cc2)c(C2CCNC2)n1.Cl (centres undefined),Percent Effect,"30.3 µM, […]",3.717%
C[C@@H]1CN(C2CCCCC2)CC[C@@]1(O)C1CCOCC1,Percent Effect,"30 µM, 30.03 µM",-20.03%
Cl.NC1CCc2nc(-c3ccncc3)nc(Nc3cccc(F)c3)c2C1 (centres undefined),Percent Effect,"30.3 µM, […]",99.62%
c1cc(-c2nc3c(c(NCCn4ccnn4)n2)CCNCC3)ccn1,Percent Effect,"30 µM, 30.03 µM",-15.86%
CC(Nc1nc(-c2ccncc2)nc2c1CCNC2)c1ccccc1 (centres undefined),Percent Effect,"30 µM, 30.03 µM",-57.19%
O=C(Nc1cccc(F)c1)NC1CCN(Cc2ccncc2)CC1,Percent Effect,"30.3 µM, […]",-25.17%
CCOCCNc1nc(-c2ccncc2)nc2c1CCNCC2,Percent Effect,"30.3 µM, […]",-307.1%
CS(=O)(=O)NCc1ncn2c1CN(Cc1cccs1)CCC2.O=C(O)C(F)(F)F.O=C(O)C(F)(F)F,Percent Effect,"30 µM, 30.03 µM",32.32%
Cc1c(C(=O)NCCC(=O)N2CCOCC2)sc2ccc(F)cc12,Percent Effect,"30 µM, 30.03 µM",-29.66%
CN1C[C@]2(CC[C@@H](C(=O)O)CC2)Oc2ccccc2C1=O,Percent Effect,"30.3 µM, […]",-13.61%
C[C@@H]1CN(C(=O)c2cccs2)C[C@]12CCN(CCN(C)C)C2=O.O=C(O)C(F)(F)F,Percent Effect,"30.3 µM, […]",-25.2%
c1nc2n(c1CN1CCOCC1)CCN(C1CCOC1)CC2 (centres undefined),Percent Effect,"30 µM, 30.03 µM",-183.8%
O=C(O)C(F)(F)F.O=C(O)C(F)(F)F.c1nc2n(c1CN1CCCCC1)CCN(C1CCOC1)CC2 (centres undefined),Percent Effect,"30 µM, 30.03 µM",-102.4%
c1nc2n(c1CN1CCCC1)CCN(C1CCOCC1)CC2,Percent Effect,"30 µM, 30.03 µM",51.58%
Cl.O=C(NCCO)C1(Cc2ccccc2-c2cccnc2)CCOCC1,Percent Effect,"30.3 µM, […]",-4.855%
COC1COC2(CCN(Cc3ccc4c(c3)OCO4)CC2)C1.O=C(O)C(F)(F)F (centres undefined),Percent Effect,"30.3 µM, […]",-15.29%
Br.Cc1ncc(C(=O)N2CCOC(C(=O)N3CCCCCC3)C2)c(C)n1 (centres undefined),Percent Effect,"30.3 µM, […]",-22.96%
Cn1ccc2c(C(=O)NCCCN3CCCC3)cccc21,Percent Effect,"30 µM, 30.03 µM",-4.832%
O=C(NCCCN1CCCCC1)c1ccc(-n2ccc3ccccc32)s1,Percent Effect,"30 µM, 30.03 µM",80.76%
CCN(CC)CCNC(=O)c1ccc(-n2ccc3ccccc32)s1,Percent Effect,"30 µM, 30.03 µM",-12.39%
O=C(NCCN1CCOCC1)c1ccc(-n2ccc3ccccc32)s1,Percent Effect,"30 µM, 30.03 µM",63.33%
O=C(NCCCN1CCOCC1)c1ccc(-n2ccc3ccccc32)s1,Percent Effect,"30 µM, 30.03 µM",-4.421%
O=C(NCCCN1CCCC1=O)c1ccc(-n2ccc3ccccc32)s1,Percent Effect,"30 µM, 30.03 µM",23.58%
COc1cc(Oc2cnc3ccccc3n2)ccc1CN1CCCC1,Percent Effect,"30 µM, 30.03 µM",-18.27%
CC1CCCCN1C(=O)c1n[nH]c(=O)c2ccccc12 (centres undefined),Percent Effect,"30.3 µM, […]",-7.93%
Cn1nnc2c1CCN(Cc1ccncc1)C2COCC1CC1.O=C(O)C(F)(F)F.O=C(O)C(F)(F)F (centres undefined),Percent Effect,"30 µM, 30.03 µM",49.24%
CCOCc1ccccc1NC(=O)NCC(C)(O)c1ccsc1 (centres undefined),Percent Effect,"30 µM, 30.03 µM",56.33%
CCOCc1ccccc1NC(=O)NCC(C)(O)c1cccs1 (centres undefined),Percent Effect,"30 µM, 30.03 µM",-46.58%
CCOCc1ccccc1NC(=O)NCC(C)(O)c1cc(C)oc1C (centres undefined),Percent Effect,"30 µM, 30.03 µM",-15.34%
Cc1nonc1CN(C)c1nc(-c2ccco2)nc2c1CCN(C)CC2,Percent Effect,"30 µM, 30.03 µM",-56.96%
O=C(NCCc1coc(-c2ccc(F)cc2)n1)NC1CC1,Percent Effect,10 µM,99.81%
same,Percent Effect,"30.3 µM, […]",99.45%
Cc1ccc(-c2nc(CCNC(=O)NC3CCC(O)CC3)co2)cc1 (centres undefined),Percent Effect,10 µM,-4.374%
same,Percent Effect,"30.3 µM, […]",17.54%
O=C(NCCc1coc(-c2ccc(F)cc2)n1)NC1CCC(O)CC1 (centres undefined),Percent Effect,"30 µM, 30.03 µM",-16.25%
COc1ccc(-c2nc(CCNC(=O)NC3CCC(O)CC3)co2)cc1 (centres undefined),Percent Effect,"30 µM, 30.03 µM",-54.4%
Cc1ccc(-c2nc(CCNC(=O)NC3CCN(C)CC3)co2)cc1,Percent Effect,"30 µM, 30.03 µM",6.387%
O=C(NCCc1coc(-c2ccccc2)n1)NC1CC1,Percent Effect,10 µM,101.4%
same,Percent Effect,"30.3 µM, […]",100%
CO[C@@H]1CN(c2ccccc2)S(=O)(=O)[C@@]12CCN(C(=O)N(C)C)C2,Percent Effect,"30.3 µM, […]",5.082%
O=C1C[C@H]2CC[C@@H](CN1)N2C(=O)CCc1ccsc1,Percent Effect,"30.3 µM, […]",5.085%
CCc1n[nH]c(C2CN(C(=O)c3ncoc3C(C)C)CCO2)n1 (centres undefined),Percent Effect,"30.3 µM, […]",10.22%
COCCN(CC1CC1)c1nc(CCN)nc2ccccc12,Percent Effect,"30 µM, 30.03 µM",27.63%
Cc1sc2nc(CCN)nc(N(CCN(C)C)CC3CCCO3)c2c1C (centres undefined),Percent Effect,"30 µM, 30.03 µM",33.05%
COCCN(CC1CC1)c1nc(CCN)nc2sc(C)c(C)c12,Percent Effect,"30 µM, 30.03 µM",105.1%
CCN(CCN(C)C)c1nc(CCN)nc2sc(C)c(C)c12,Percent Effect,"30 µM, 30.03 µM",-19.52%
Cc1sc2nc(CCN)nc(N(C)CCCC3CCCO3)c2c1C (centres undefined),Percent Effect,"30 µM, 30.03 µM",73.15%
COCCN(Cc1cccs1)c1nc(CCN)nc2ccccc12,Percent Effect,"30 µM, 30.03 µM",3.665%
O=C(O)C(F)(F)F.O=C1CCC2(CCN(Cc3nccs3)CC2)N1Cc1ccccc1,Percent Effect,"30 µM, 30.03 µM",-8.129%
O=C(O)C(F)(F)F.O=C1CC[C@H]2[C@H](CCN2C(=O)C2CCOC2)N1Cc1ccncc1 (some centres undefined),Percent Effect,"30 µM, 30.03 µM",-22.31%
Cc1noc(C)c1CN1C[C@H](OCC2CCN(C)CC2)[C@H]2COC[C@H]21.O=C(O)C(F)(F)F.O=C(O)C(F)(F)F,Percent Effect,"30.3 µM, […]",-21.15%
Cc1nc(COCC2CN(C(=O)N(C)C)Cc3nccn3C2)cs1.O=C(O)C(F)(F)F (centres undefined),Percent Effect,"30.3 µM, […]",-49.05%
CCn1ncc2c1C(COC)CN(Cc1cccnc1)C2.O=C(O)C(F)(F)F.O=C(O)C(F)(F)F.O=C(O)C(F)(F)F (centres undefined),Percent Effect,"30.3 µM, […]",-94.72%
COc1cc(N2CC[C@@H](O)[C@@H]2Cc2ccncc2)ncn1.O=C(O)C(F)(F)F,Percent Effect,"30 µM, 30.03 µM",35.07%
COc1cc(F)ccc1-c1ncccc1NC(=O)C(C)C,Percent Effect,"30 µM, 30.03 µM",52.34%
COc1ccc(F)c(-c2ncccc2NC(=O)C(C)C)c1,Percent Effect,"30 µM, 30.03 µM",20.56%
COc1ncccc1-c1ncccc1NC(=O)C(C)C,Percent Effect,"30 µM, 30.03 µM",34.88%
Cl.Nc1ncnc2nc(C3CCCCN3)ccc12 (centres undefined),Percent Effect,"30.3 µM, […]",5.297%
COCCN1CCC(CN(CC2CCCO2)C(=O)CNC(C)=O)CC1 (centres undefined),Percent Effect,"30 µM, 30.03 µM",3.281%
CCn1cc(CN2CCCN(C(=O)CCn3cc(C)cn3)CC2)cn1,Percent Effect,"30.3 µM, […]",-9.74%
same,Percent Effect,"10 mM, 10 mM as filed; unlikely as a test dose",-22.46%
CN(C)CCNC(=O)c1cc(-c2cnc(N3CCOCC3)nc2)cn1C.O=C(O)C(F)(F)F,Percent Effect,"30.3 µM, […]",-753.9%
CN(C)CCNC(=O)c1cc(-c2cnc(N3CCCC3)nc2)cn1C.O=C(O)C(F)(F)F,Percent Effect,"30 µM, 30.03 µM",97.37%
CCCNC(=O)c1cc(-c2cnc(N3CCCC3)nc2)cn1C,Percent Effect,"30.3 µM, […]",-994.8%

# From ChEMBL document CHEMBL3988442, “University of Dundee, Small-Polar-MMV Screening Library” (2021)
